G9a inh: inhibitors of human histone lysine methyltransferase G9a; G9a H3K9 monomethylation, AlphaScreen, 2 h; Potency, µM (highest dose often 102 µM), inactives show at the top dose activity, negative = inhibition, actives largely listed as inhibitors; hit rate 8.8% among 350,000; AID 504332; note: % is set by controls: 0 for no effect and ±100 for the full control effect; nearly all actives have a fitted effect of over 75% in size
Target sequence (Q96KQ7 913-1193 limits assumed): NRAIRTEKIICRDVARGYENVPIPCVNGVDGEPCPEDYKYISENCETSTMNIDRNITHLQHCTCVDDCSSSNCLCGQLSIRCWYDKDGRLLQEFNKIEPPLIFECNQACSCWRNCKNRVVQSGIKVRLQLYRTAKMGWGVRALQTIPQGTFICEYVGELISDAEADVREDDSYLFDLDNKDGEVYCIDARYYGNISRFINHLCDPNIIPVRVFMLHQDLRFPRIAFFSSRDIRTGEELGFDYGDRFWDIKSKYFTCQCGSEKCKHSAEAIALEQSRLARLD
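AlphaScreen detection with an anti-monomethyl H3K9 antibody quantified product after a 2 h room-temperature reaction containing 500 nM biotinylated H3K9 peptide, 20 µM SAM and 20 nM enzyme, which had been preincubated 15 min with compound.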
HP1b binding inh: HP1-beta chromodomain-methylated histone interaction inhibition | P83916 | AlphaScreen HP1-beta / biotin-H3K9me3 peptide binding | Potency, µM (top dose mostly 114 µM), inactives show at the top dose activity change, negative = inhibition, hits mostly inhibitors | hit rate 0.56% among 390,000 | AID 540317; note: nearly all actives have a fitted effect of over 70% in size
Target sequence (P83916 whole entry, looked up): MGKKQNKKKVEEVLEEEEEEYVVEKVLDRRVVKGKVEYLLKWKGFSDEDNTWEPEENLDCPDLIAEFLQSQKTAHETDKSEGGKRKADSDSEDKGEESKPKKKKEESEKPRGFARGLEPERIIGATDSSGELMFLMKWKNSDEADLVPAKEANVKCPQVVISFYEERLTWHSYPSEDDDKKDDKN
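Compound inhibition of the preformed complex between 50 nM HP1-beta and 50 nM biotinylated H3K9me3 peptide was read by AlphaScreen. Buffer was PBS pH 7.4 with 0.01% Tween-20. Incubations ran 30 min at room temperature, with 10 ug/mL donor/acceptor beads.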
BAZ2B inh: inhibitors of human BAZ2B bromodomain | AlphaScreen BAZ2B-H3K14Ac peptide displacement | Q9UIF8 | hit rate 4.4% among 360,000 | Potency, µM (top dose mostly 114 µM), for inactives: top-dose activity change, negative = inhibition, actives largely listed as inhibitors; note: % is set by controls: 0 for no effect and ±100 for the full control effect; nearly all actives have a fitted effect of over 60% in size
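AlphaScreen luminescence quantifies BAZ2B engagement of H3K14Ac peptide; the protein and biotinylated peptide are both at 50 nM final, buffer PBS pH 7.4 with 0.01% Tween-20, all steps at room temperature.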
JMJD2A Tudor: inhibitors of human JMJD2A Tudor domain; hit rate 4.4% among 390,000; Potency, µM (top dose mostly 114 µM), for inactives: at the highest dose activity change, negative = inhibition, hits mostly inhibitors; AlphaScreen JMJD2A-Tudor / H3K4me3 peptide binding; note: % is set by controls: 0 for no effect and ±100 for the full control effect; nearly all actives have a fitted effect of over 50% in size
Sfp inh: inhibitors of Bacillus subtilis Sfp phosphopantetheinyl transferase; Potency, µM, without a hit: largest response in the series, negative = inhibition, actives largely listed as inhibitors; hit rate 3.5% among 310,000; Biochemical Sfp PPTase activity, qHTS; AID 1490; Q9F4F7;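 note: the enzyme is Sfp with the accession as filed and its product quenches rhodamine fluorescence; 0% = enzyme reaction without inhibitor and -100% = no enzyme wells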
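Buffer: 50 mM Hepes-Na pH 7.6, 10 mM MgCl2, 0.01% Nonidet P-40, 0.01% BSA. Enzyme 15 nM, pre-exposed to compound 15 min; substrates then added and fluorescence change tracked over 30 min.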
Starred values were filed as active, the others as inactive; ! = not active in a repeat; [ ] = dose if it differs, or a comment. Only some compounds are listed: those with a hit (about 12% of all), similar ones and a draw of the others. Calls come from the whole dose curve; as a rule, active = well fitted curve in the direction sought with a large enough effect; inconclusive = small, poorly fitted or top-dose-only effect, or another doubt; inactive = no such curve, though single readings can be large; an effect the other way counts as inactive or inconclusive. Potency is the fitted concentration of half-maximal effect.

Results for Cc1nnc(SCC(=O)Nc2ccc(N3CCN(S(C)(=O)=O)CC3)cc2)o1 ?
G9a inh: -8.7%; HP1b binding inh: 1.4%; BAZ2B inh: -0.2%; JMJD2A Tudor: -11.7%; Sfp inh: -10.3%

Results for Cc1ccc(-c2csc(=Nc3ccc(F)cc3)n2Cc2ccc3c(c2)OCO3)cc1C ?
G9a inh: 14.1µM*; HP1b binding inh: inconclusive; BAZ2B inh: 4.47µM*; JMJD2A Tudor: 50.1µM*

How did CC(C)NC(=O)N1CCCC2(CCN(C(=O)c3ccco3)CC2)C1 do in these assays?
G9a inh: 1.4%[12.7 µM]; Sfp inh: 19.4%

How did COc1ccccc1Nc1c2c(nc3ccc(NC(=O)c4cccc(OC)c4OC)cc13)CCCC2 do in these assays?
G9a inh: inconclusive; HP1b binding inh: 16.1%; BAZ2B inh: -37.5%; JMJD2A Tudor: inconclusive

Results for CC(=O)C1=C(c2cccc([N+](=O)[O-])c2)N(C(C)=O)n2c(C)nnc2S1 ?
G9a inh: 10µM*; HP1b binding inh: 19.7%; BAZ2B inh: inconclusive; JMJD2A Tudor: -35.7%; Sfp inh: -10.9%

How did COc1cc(OC)c(C2=NOC(C(=O)Nc3cc(C)nn3-c3ccccc3)C2)cc1Cl (centres undefined) do in these assays?
G9a inh: 2.9%[12.7 µM]; HP1b binding inh: 12.2%; BAZ2B inh: 7.9%; JMJD2A Tudor: -15.3%; Sfp inh: -5.7%

How did C#CCOCCOCCOCCNc1nc(N2CCN(C(=O)CCCCCCCCCCNC(=O)[C@H]([C@@H](C)CC)n3cc(CCCCN=C(N)N)nn3)CC2)nc(N2CCN(C(=O)CCCCCCCCCCNC(=O)[C@H](CCCCN)n3cc(C)nn3)CC2)n1 do in these assays?
G9a inh: -0.4%[2.33 µM]; HP1b binding inh: 35.5µM*; BAZ2B inh: 50.1µM*; JMJD2A Tudor: 22.4µM*

Results for CCOC(=O)c1cnc(SCC(=O)c2ccccc2)nc1N ?
G9a inh: 28.2µM*; HP1b binding inh: 3.4%; JMJD2A Tudor: -19.5%; Sfp inh: 44.7µM*

How did CCCCCCCCCCOC(=O)C[N+](C)(C)C/C=C(/C)Cl do in these assays?
G9a inh: 8.8%[59 µM]; HP1b binding inh: 8.0%; BAZ2B inh: -3.6%; JMJD2A Tudor: -13.4%; Sfp inh: -18.1%

What do the screens show for `O=C(NC(=S)Nc1nc(-c2ccccc2)cs1)c1cccnc1`?
G9a inh: 2.51µM*; HP1b binding inh: -5.9%; BAZ2B inh: -22.6%; JMJD2A Tudor: -16.7%; Sfp inh: inconclusive

How did O=C(CCn1c(=O)c2sccc2n(CC(=O)NCc2ccco2)c1=O)NCc1ccccc1 do in these assays?
G9a inh: inconclusive; HP1b binding inh: 44.9%; BAZ2B inh: -3.5%; JMJD2A Tudor: -15.2%; Sfp inh: -26.8%

Results for Cc1[nH]n(-c2ccccc2)c(=O)c1/C=N/NC(=O)C(C)C ?
G9a inh: -37.6%; HP1b binding inh: 72.1%; BAZ2B inh: 31.6µM*; JMJD2A Tudor: 79.4µM*; Sfp inh: 27.7%

What do the screens show for `Cc1ccccc1NCc1ccc([N+](=O)[O-])s1`?
HP1b binding inh: inconclusive; BAZ2B inh: 50.1µM*; JMJD2A Tudor: inconclusive; Sfp inh: -7.9%

How did CCCN(CCC)C(=O)CSc1ncccc1C(=O)O do in these assays?
G9a inh: inconclusive; HP1b binding inh: 23.2%; BAZ2B inh: -1.5%; JMJD2A Tudor: 89.1µM*; Sfp inh: inconclusive

How did O=C(CC1C(=O)NCCN1CC(c1ccccc1)c1ccccc1)NC1CC1 (centres undefined) do in these assays?
G9a inh: 44.7µM*; HP1b binding inh: 41.0%; BAZ2B inh: -9.6%; JMJD2A Tudor: 2.8%; Sfp inh: -2.3%

Results for O=c1[nH]c(=S)[nH]cc1S(=O)(=O)c1cccc(Cl)c1 ?
G9a inh: 39.8µM*; HP1b binding inh: 17.8%; BAZ2B inh: -15.9%; JMJD2A Tudor: -33.1%; Sfp inh: -25.9%

What do the screens show for `Cc1ccc(C(=O)c2ccc([N+](=O)[O-])cc2)cc1`?
G9a inh: inconclusive; HP1b binding inh: -9.9%; BAZ2B inh: inconclusive; JMJD2A Tudor: -34.6%; Sfp inh: 2.7%

What do the screens show for `COc1cc(-c2noc(C)c2C(=O)NCCc2c[nH]c3ccccc23)cc(OC)c1OC`?
G9a inh: 31.6µM*; HP1b binding inh: 13.8%; BAZ2B inh: 50.1µM*; JMJD2A Tudor: inconclusive; Sfp inh: 6.8%

Results for CCN(CC)c1ccc(-c2n[nH]c(=S)n2-c2ccccc2)cc1 ?
G9a inh: 1.41µM*; HP1b binding inh: -2.9%; BAZ2B inh: -38.4%; JMJD2A Tudor: 20µM*; Sfp inh: -12.2%

How did COc1ccccc1C(=O)NCCSCc1c(F)cccc1Cl do in these assays?
G9a inh: 70.8µM*; HP1b binding inh: 38.6%; BAZ2B inh: 8.4%; JMJD2A Tudor: 6.1%; Sfp inh: 9.5%

Results for COc1cc(CNn2cn[nH]c2=S)cc(Cl)c1OCc1ccc(F)cc1 ?
G9a inh: 5.62µM*; HP1b binding inh: 17.7%; BAZ2B inh: 1.1%; JMJD2A Tudor: -18.8%; Sfp inh: -4.2%

Results for O=C(COc1ccccc1)Nc1nnc(-c2ccc3c(c2)CCCC3)o1 ?
G9a inh: 0.7%[59 µM]; HP1b binding inh: 44.3%; BAZ2B inh: -2.0%; JMJD2A Tudor: -16.3%; Sfp inh: 10.5%

What do the screens show for `CC(C)c1cccc2nc3c(c([Si](C)(C)C(C)(C)C)c12)Cn1c-3cccc1=O`?
Sfp inh: 79.4µM*

How did CCCNC(=O)c1ccc(Cl)cc1Cl do in these assays?
G9a inh: 50.1µM*; HP1b binding inh: 25.2%[57 µM]; BAZ2B inh: 4.8%; JMJD2A Tudor: 10.7%; Sfp inh: 22.3%

What do the screens show for `CCCCNC(=S)NNC(=O)c1c(Cl)c(C)nn1C`?
G9a inh: -9.2%[59 µM]; HP1b binding inh: 30.8%; BAZ2B inh: 0.8%; JMJD2A Tudor: -2.6%; Sfp inh: 12.3%

Results for Cc1ccnc(NC(=O)c2ccc(OCC3CCCO3)cc2)c1 (centres undefined) ?
G9a inh: -1.9%; HP1b binding inh: 14.9%; BAZ2B inh: 2.8%; JMJD2A Tudor: -14.4%

What do the screens show for `CC1(C)CC(=O)C2=C(C1)OC(N)=C(C#N)C21CCN(Cc2ccccc2)CC1`?
G9a inh: 28.2µM*; HP1b binding inh: 67.5%; BAZ2B inh: -36.0%; JMJD2A Tudor: -20.1%; Sfp inh: -1.4%

What do the screens show for `CCN1CCN(C(=O)c2nn(-c3ccccc3)c(=O)c3ccccc23)CC1`?
G9a inh: 14.5%[59 µM]; HP1b binding inh: 16.2%; BAZ2B inh: 6.1%; JMJD2A Tudor: 4.4%; Sfp inh: 18.5%

How did CC1CCc2cc(F)ccc2N1C(=O)c1cccnc1 (centres undefined) do in these assays?
HP1b binding inh: 64.8%; BAZ2B inh: 3.5%; JMJD2A Tudor: -13.0%; Sfp inh: -0.3%

Screens (PubChem)
